In PubChem BioAssay (Tox21):
Records with an inconclusive call do not appear. Activity calls are given as the source filed them. Calls come from the whole dose curve; as a rule, active = well fitted curve in the direction sought with a large enough effect in the repeat runs; inconclusive = weak or mixed curves; inactive = no such curve, though single readings can be large; an effect the other way counts as inactive or inconclusive.

Tests used:
[1] = biological target: Cytochrome P450 2D6 (Homo sapiens) (UniProt P10635); experiment: Cytochrome P450 Family 2 Subfamily D Member 6 (CYP2D6) small molecule antagonists: luciferase reporter qHTS assay (AID 1671196); conditions: P450-Glo CYP2D6 enzyme assay, luciferin luminescence, 1 h; series mostly up to 115 µM; note: nearly all actives have a fitted effect of over 50% in size; note: potency is the fitted concentration of half-maximal effect
How it was run: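 Read-out is luminescence from luciferin formed by CYP2D6 turnover of a proluciferin substrate, recorded as relative luminescence units. Reactions ran 1 h at room temperature after NADPH regeneration solution was added.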

[2] = biological target: Cytochrome P450 2C19 (Homo sapiens) (UniProt P33261); experiment: Cytochrome P450 Family 2 Subfamily C Member 19 (CYP2C19) small molecule antagonists: luciferase reporter qHTS assay (AID 1671197); conditions: P450-Glo CYP2C19 enzyme, luciferin luminescence, 1 h; series mostly up to 52.9 µM; note: nearly all actives have a fitted effect of over 65% in size; note: potency is the fitted concentration of half-maximal effect
How it was run: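 P450-Glo CYP2C19 system: enzyme-substrate mix with compound 10 min at room temperature, then NADPH regeneration solution, 1 h at 37C. Proluciferin-to-luciferin conversion detected by luminescence after 20 min with detection reagent; ketoconazole as positive control.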

[3] = biological target: Cytochrome P450 2C9 (Homo sapiens) (UniProt P11712); experiment: Cytochrome P450 Family 2 Subfamily C Member 9 (CYP2C9) small molecule antagonists: luciferase reporter qHTS assay (AID 1671198); conditions: P450-Glo CYP2C9 enzyme assay, luciferin luminescence; series mostly up to 115 µM; note: nearly all actives have a fitted effect of over 50% in size
How it was run: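 Enzyme-substrate mix preincubated with compound 10 min at room temperature; reaction started with NADPH regeneration solution, 1 h 37C. Luminescent luciferin product read after 20 min detection reagent.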

[4] = biological target: Cytochrome P450 3A4 (Homo sapiens) (UniProt P08684); experiment: Cytochrome P450 Family 3 Subfamily A Member 4 (CYP3A4) small molecule antagonists: luciferase reporter qHTS assay (AID 1671201); conditions: P450-Glo CYP3A4 enzyme, luciferin luminescence, 1 h; series mostly up to 115 µM; note: nearly all actives have a fitted effect of over 50% in size
How it was run: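 Enzyme and proluciferin substrate are mixed with test chemicals for 10 min, then NADPH regeneration system drives turnover for 1 h at room temperature. A detection reagent halts the reaction; luminescence after 20 min gives relative activity.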

[5] = biological target: Cytochrome P450 1A2 (Homo sapiens) (UniProt P05177); experiment: Cytochrome P450 Family 1 Subfamily A Member 2 (CYP1A2) small molecule antagonists: luciferase reporter qHTS assay (AID 1671199); conditions: P450-Glo CYP1A2 enzyme, luciferin luminescence, 1 h; series mostly up to 53 µM; note: nearly all actives have a fitted effect of over 50% in size; note: potency is the fitted concentration of half-maximal effect
How it was run: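 P450-Glo CYP1A2, 1536-well qHTS: enzyme/proluciferin substrate + cpd (DMSO), 10 min RT; NADPH regen, 1 h RT; detection reagent, 20 min; luminescence, RLU.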

[6] = biological target: Voltage-gated inwardly rectifying potassium channel KCNH2 (Homo sapiens) (UniProt Q12809); experiment: Human Ether-a-go-go-Related Gene (hERG) channel small molecule antagonists: fluorescence cell-based qHTS assay (AID 1671200); conditions: hERG-U2OS cells, FluxOR thallium flux fluorescence; series mostly up to 76.8 µM
How it was run: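 First, 1000 cells per well are seeded and cultured overnight at 37 C. Next, FluxOR II dye is loaded for 1 h at room temperature, protected from light. After 10 more minutes, stimulus is added and fluorescence is read.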
% is set by controls: 0 for no effect and ±100 for the full control effect.

Cytochrome P450 3A4 (Homo sapiens), sequence (P08684 whole entry, looked up): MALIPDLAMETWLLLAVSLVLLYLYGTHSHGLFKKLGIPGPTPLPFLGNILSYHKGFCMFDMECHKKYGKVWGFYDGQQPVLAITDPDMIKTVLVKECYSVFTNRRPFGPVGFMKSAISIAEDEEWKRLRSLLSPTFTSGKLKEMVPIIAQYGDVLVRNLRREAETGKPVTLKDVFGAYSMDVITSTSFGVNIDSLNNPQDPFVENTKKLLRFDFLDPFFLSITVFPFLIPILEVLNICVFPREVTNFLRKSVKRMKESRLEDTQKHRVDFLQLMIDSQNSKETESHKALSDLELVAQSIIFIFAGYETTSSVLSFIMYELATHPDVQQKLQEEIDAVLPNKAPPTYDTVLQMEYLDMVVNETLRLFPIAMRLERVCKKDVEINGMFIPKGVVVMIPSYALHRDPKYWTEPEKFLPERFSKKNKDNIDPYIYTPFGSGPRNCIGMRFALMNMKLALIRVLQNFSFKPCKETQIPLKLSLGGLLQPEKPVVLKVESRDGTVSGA
Voltage-gated inwardly rectifying potassium channel KCNH2 (Homo sapiens), sequence (Q12809 whole entry, looked up): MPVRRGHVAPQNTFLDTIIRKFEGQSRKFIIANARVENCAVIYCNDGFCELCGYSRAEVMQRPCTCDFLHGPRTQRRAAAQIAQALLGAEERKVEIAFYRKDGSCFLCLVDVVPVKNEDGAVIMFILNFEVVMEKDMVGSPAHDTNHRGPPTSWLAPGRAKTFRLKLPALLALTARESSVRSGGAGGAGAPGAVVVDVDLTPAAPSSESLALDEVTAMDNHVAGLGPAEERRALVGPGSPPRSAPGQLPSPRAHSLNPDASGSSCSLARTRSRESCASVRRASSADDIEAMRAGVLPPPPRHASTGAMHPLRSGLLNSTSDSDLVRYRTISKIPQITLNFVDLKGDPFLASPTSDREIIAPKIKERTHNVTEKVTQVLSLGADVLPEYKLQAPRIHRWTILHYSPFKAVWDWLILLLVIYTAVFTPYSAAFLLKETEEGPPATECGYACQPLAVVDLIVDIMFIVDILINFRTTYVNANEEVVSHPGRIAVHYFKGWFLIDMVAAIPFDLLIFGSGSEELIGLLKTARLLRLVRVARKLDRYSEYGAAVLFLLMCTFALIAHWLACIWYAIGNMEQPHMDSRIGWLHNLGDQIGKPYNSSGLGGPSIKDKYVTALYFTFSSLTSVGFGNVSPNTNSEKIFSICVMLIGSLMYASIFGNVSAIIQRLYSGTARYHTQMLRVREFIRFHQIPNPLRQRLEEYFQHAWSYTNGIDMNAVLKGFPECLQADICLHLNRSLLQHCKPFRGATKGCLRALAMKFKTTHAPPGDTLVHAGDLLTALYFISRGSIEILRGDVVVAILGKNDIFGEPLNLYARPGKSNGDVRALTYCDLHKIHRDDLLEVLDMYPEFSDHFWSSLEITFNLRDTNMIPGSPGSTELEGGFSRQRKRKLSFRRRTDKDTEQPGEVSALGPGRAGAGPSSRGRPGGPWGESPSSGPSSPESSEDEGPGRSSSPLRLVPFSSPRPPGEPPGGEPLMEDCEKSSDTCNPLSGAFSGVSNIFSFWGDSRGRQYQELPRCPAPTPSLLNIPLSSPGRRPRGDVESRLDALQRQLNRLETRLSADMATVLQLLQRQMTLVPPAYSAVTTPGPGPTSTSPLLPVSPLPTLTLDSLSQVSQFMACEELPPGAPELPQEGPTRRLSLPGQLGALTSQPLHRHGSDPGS
Cytochrome P450 2C9 (Homo sapiens), sequence (P11712 whole entry, looked up): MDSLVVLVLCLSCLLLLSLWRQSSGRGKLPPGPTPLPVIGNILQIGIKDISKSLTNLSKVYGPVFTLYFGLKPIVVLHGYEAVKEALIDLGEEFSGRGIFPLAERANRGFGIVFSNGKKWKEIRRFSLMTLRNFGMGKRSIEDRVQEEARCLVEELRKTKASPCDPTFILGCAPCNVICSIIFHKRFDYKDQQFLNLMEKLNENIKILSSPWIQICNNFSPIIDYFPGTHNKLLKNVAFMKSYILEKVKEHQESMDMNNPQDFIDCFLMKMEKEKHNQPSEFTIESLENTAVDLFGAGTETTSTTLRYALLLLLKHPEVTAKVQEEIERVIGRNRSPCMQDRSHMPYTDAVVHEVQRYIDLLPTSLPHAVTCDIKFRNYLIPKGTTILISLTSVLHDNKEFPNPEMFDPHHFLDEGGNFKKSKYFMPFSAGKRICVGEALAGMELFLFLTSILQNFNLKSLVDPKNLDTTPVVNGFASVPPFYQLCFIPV
Cytochrome P450 1A2 (Homo sapiens), sequence (P05177 whole entry, looked up): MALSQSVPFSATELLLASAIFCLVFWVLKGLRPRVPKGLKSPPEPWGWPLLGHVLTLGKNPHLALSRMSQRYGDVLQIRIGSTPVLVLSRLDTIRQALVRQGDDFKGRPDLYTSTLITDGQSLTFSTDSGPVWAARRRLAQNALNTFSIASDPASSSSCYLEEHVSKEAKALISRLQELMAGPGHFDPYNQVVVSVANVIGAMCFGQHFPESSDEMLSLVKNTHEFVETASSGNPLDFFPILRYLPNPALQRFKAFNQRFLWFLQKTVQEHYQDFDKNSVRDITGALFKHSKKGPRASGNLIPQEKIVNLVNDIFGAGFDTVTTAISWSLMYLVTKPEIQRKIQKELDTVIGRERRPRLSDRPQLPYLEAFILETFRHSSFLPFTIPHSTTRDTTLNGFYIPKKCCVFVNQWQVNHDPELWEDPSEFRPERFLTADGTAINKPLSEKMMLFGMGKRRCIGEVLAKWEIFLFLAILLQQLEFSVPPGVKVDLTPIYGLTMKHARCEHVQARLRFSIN
Cytochrome P450 2D6 (Homo sapiens), sequence (P10635 whole entry, looked up): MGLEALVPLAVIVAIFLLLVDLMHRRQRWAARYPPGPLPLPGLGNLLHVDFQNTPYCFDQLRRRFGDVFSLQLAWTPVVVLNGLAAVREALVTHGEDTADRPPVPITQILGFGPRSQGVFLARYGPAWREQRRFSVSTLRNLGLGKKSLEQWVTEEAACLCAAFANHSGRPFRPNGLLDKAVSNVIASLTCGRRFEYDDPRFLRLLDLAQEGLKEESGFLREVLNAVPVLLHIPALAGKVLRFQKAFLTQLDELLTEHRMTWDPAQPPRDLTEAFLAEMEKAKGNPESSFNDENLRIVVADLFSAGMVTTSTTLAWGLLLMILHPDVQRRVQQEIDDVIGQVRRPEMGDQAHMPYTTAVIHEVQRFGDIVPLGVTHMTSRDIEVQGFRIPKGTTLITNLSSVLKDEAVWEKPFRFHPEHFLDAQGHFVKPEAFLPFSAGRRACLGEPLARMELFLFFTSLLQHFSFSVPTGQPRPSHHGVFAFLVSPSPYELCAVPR
Cytochrome P450 2C19 (Homo sapiens), sequence (P33261 whole entry, looked up): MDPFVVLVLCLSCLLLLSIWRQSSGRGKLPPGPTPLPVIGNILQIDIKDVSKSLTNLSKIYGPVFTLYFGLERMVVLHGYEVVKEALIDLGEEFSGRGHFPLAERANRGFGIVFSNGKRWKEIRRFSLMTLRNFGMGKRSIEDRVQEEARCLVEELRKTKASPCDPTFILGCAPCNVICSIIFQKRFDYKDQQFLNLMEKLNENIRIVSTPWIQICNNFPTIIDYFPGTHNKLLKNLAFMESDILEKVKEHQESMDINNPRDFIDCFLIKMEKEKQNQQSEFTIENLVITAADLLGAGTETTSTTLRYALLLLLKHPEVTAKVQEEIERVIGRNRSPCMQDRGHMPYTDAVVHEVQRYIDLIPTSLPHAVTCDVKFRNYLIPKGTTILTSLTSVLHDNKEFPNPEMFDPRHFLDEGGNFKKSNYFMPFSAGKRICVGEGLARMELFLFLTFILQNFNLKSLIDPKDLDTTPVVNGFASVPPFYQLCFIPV

CCCCCCCCCCCCCC=O
inactive: activity change, negative = inhibition [2] -12.1% [at 10.5 µM] | activity change, negative = inhibition [3] -9.33% [at 10.5 µM] | activity change, negative = inhibition [4] -19.9% [at 10.5 µM]
active: Potency [1] 2.78 µM

C=C1CC[C@H]2C[C@@H]1C2(C)C
inactive: Potency [1] | Potency [2] | Potency [5] | Potency [6] | Potency [4]

Nc1ccc(S(=O)(=O)Nc2ccnn2-c2ccccc2)cc1
inactive: activity change, negative = inhibition [1] 0.38% [at 23.6 µM] | Potency [2] | Potency [5]

CN(C(=O)c1c(O)c2ccccc2n(C)c1=O)c1ccccc1
inactive: Potency [1] | Potency [2] | Potency [5] | Potency [6] | Potency [4]

O=C1CC2CC1C1CCCC21 (stereo unspecified)
inactive: Potency [1] | Potency [2] | Potency [6] | Potency [4]

CC(=O)c1ccccc1O
inactive: Potency [1] | Potency [2] | Potency [5] | Potency [6] | Potency [4]

CCOC(=O)c1cccc(N)c1
inactive: Potency [1] | Potency [2] | Potency [6] | Potency [4]
active: Potency [5] 5.75 µM

N[C@H]1CN(c2c(F)cc3c(=O)c(C(=O)O)cn(C4C[C@H]4F)c3c2Cl)CC12CC2 (stereo partly specified)
inactive: Potency [2] | Potency [3] | Potency [5] | Potency [6]

CCCCC/C=C\CCC=O
active: Potency [2] 63.3 µM
inactive: Potency [1] | Potency [6] | Potency [4]

COc1ccc2c(c1)c(CC(=O)OCC(=O)O)c(C)n2C(=O)c1ccc(Cl)cc1
inactive: Potency [1] | Potency [2] | Potency [5] | Potency [4]

CCCCCCCCCCCCCCCCC
active: Potency [5] 12.6 µM
inactive: Potency [1] | Potency [2] | Potency [4]

CCc1ccc(O)c(OC)c1
inactive: Potency [1] | Potency [3] | Potency [6] | Potency [4]
active: Potency [5] 31.7 µM

Cc1ccc(Cl)cc1Cl
inactive: Potency [1] | Potency [2] | Potency [6] | Potency [4]

NS(=O)(=O)c1cc(C(=O)NN2C[C@H]3[C@H]4CCC(C4)[C@H]3C2)ccc1Cl
inactive: Potency [2] | Potency [3] | Potency [5] | Potency [6]

COC(=O)NN
inactive: Potency [1] | Potency [3] | Potency [5] | Potency [6] | Potency [4]

CC(C[N+](C)(C)C)OC(N)=O (stereo unspecified)
inactive: Potency [1] | Potency [2] | Potency [6] | Potency [4]

O=c1cc(CO)occ1O
inactive: Potency [1] | Potency [2] | Potency [5] | Potency [4]

CN1C(=O)N(C)C(O)C1O (stereo unspecified)
inactive: Potency [1] | Potency [2] | Potency [6] | Potency [4]

Cn1cc(S(C)=O)c(=O)c2ccc(F)cc21 (stereo unspecified)
inactive: Potency [1] | Potency [2] | Potency [5] | Potency [6] | Potency [4]

CC(C)CCCC(C)N (stereo unspecified)
inactive: Potency [1] | Potency [3] | Potency [6] | Potency [4]
active: Potency [5] 21.9 µM

CCC=O
inactive: Potency [1] | Potency [2] | Potency [6] | Potency [4]

Cc1ccc(=O)n(-c2ccccc2)c1
inactive: Potency [1] | Potency [3] | Potency [5] | Potency [6] | Potency [4]
